# Measurements published in PubChem BioAssay (Tox21).
# “And” between values parts separate entries of the source, which are not always exact repeats. Equal values may be shown once. Results filed as inconclusive are left out. Where a call stands in place of a potency, no number is given. A structure can be active in one record and inactive in another. The source made the active and inactive calls. Unless noted, the call rests on the fitted dose curve.
# Assays:
# [1] = biological target: Gonadotropin-releasing hormone receptor (Homo sapiens) (UniProt P30968); assay: Human gonadotropin-releasing hormone receptor (GnRHR) small molecule agonists, calcium flux assay in GnRHR-HEK293 cells (AID 1920063); further: nearly all actives have a fitted effect of over 35% in size
# Method in brief: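 Calcium-dye fluorescence, Ex/Em=480/540, recorded every 1 sec over 3 min after compound addition to GnRHR-HEK293 cells. Cells had been seeded 18 hours earlier and dye-loaded for 1 hour at 37 C. Fifteen concentrations, triplicates.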
# [2] = G protein-coupled receptor (GPCR) small molecule agonists, calcium flux assay: HEK293 wild type cell line counter screen (AID 1920065)
# Method in brief: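 Agonist mode; 18 h seeding at 37 C, 1 h dye load at 37 C; compounds pinned from DMSO, ATP as positive control; kinetic fluorescence 480/540 nm, 3 min, 1 s reads; 15 concentrations, triplicate.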
# [3] = p53 small molecule agonists, cell-based qHTS assay with human liver microsomes (AID 1963577);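 further: p53 response element beta-lactamase reporter cells with liver microsomes plus NADPH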
# Method in brief: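 p53RE-bla cells; 5 h settle, 37 C/5% CO2; cpd + HLM 0.5 mg/mL + NADPH 0.5 mg/mL (final); 16 h 37 C; LiveBLAzer 2 h RT dark; fluorescence readout.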
# [4] = p53 small molecule agonists, cell-based qHTS assay with rat liver microsomes (AID 1963578)
# Method in brief: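 Rat liver microsome activation: microsomes 0.5 mg/mL, NADPH 0.5 mg/mL final; p53RE-bla cells, 16 h 37 C; LiveBLAzer readout, 2 h RT dark.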
# [5] = p53 small molecule agonists, cell-based qHTS assay with human liver microsomes: qHTS cell viability counter screen (AID 1963579); further: nearly all actives have a fitted effect of over 45% in size; further: potency means the concentration at half of the fitted maximal effect
# Method in brief: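 Luminescent CellTiter-Glo read-out, 30 min at room temperature, gauged cytotoxicity in p53RE-bla cells exposed 16 h at 37 C to DMSO-dissolved compounds with metabolic activation by human liver microsomes and NADPH, each 0.5 mg/mL final.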
# [6] = p53 small molecule agonists, cell-based qHTS assay with rat liver microsomes: qHTS cell viability counter screen (AID 1963580); further: nearly all actives have a fitted effect of over 45% in size
# Method in brief: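 Rat liver microsome (0.5 mg/mL final) and NADPH (0.5 mg/mL final) co-incubation with compounds for 16 h at 37 C on HCT-116 p53RE-bla cells; cytotoxicity taken from intracellular ATP luminescence.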
# [7] = p53 small molecule agonists, cell-based qHTS assay (AID 1963582; active means well fitted activation curve with a large enough effect in the signal ratio in the repeat runs, not every such curve was filed as active; the % refers to the signal ratio)
# Method in brief: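 Fluorescence intensity read-out of a beta-lactamase reporter under a p53 response element. Cells were exposed to DMSO-dissolved compounds for 16 h at 37 C, then developed with FRET substrate for 2 h at RT.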
# [8] = biological target: Muscarinic acetylcholine receptor M1 (Homo sapiens) (UniProt P11229); assay: Cholinergic receptor muscarinic 1 (CHRM1) small molecule antagonists, cell-based qHTS assay (AID 1963588); further: nearly all actives have a fitted effect of over 40% in size
# Method in brief: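 Compounds were tested at 15 concentrations in three independent runs. Dye-loaded CHRM1-CHO cells were exposed 5 min at room temperature before stimulation by acetylcholine added at 50nM. Intracellular calcium was read kinetically on FDSS for 3 min.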
# [9] = biological target: Muscarinic acetylcholine receptor M1 (Homo sapiens) (UniProt P11229); assay: Cholinergic receptor muscarinic 1 (CHRM1) small molecule agonists, cell-based qHTS assay (AID 1963589); further: nearly all actives have a fitted effect of over 35% in size
# Method in brief: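 Calcium flux read-out: kinetic fluorescence at 1 sec intervals after pin-tool compound addition to dye-loaded CHRM1-CHO cells (human M1). Agonist mode; 15 concentrations tested in triplicate independent runs.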
# [10] = cAMP Responsive Elements (CRE) small molecule antagonists, cell-based qHTS assay (AID 1963591; active means well fitted inhibition curve with a large enough effect in the signal ratio in the repeat runs, not every such curve was filed as active; the % refers to the signal ratio)
# Method in brief: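 HEK293T CRE-bla; 18 h preincubation; compound pin-transfer; NKH477 0.25 uM final, 3 h, 37 C; LiveBLAzer FRET substrate 2 h RT.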
# [11] = biological target: Beta-2 adrenergic receptor (Homo sapiens) (UniProt P07550); assay: Adrenergic beta2 receptor (ADRB2) small molecule agonists, cell-based qHTS assay (AID 1963593);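 further: CHO cells stably overexpressing human ADRB2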
# Method in brief: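 CHO cells stably over-expressing ADRB2 were plated overnight at 37C, then dosed with compounds plus a stimulation mix containing 100uM IBMX and 25uM Ro-20-1724 for 0.5hr at room temperature. cAMP was measured by HTRF competition, 1hr.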
# [12] = biological target: D(2) dopamine receptor (Homo sapiens) (UniProt P14416); assay: Dopamine D2 receptor (DRD2) small molecule agonists, cell-based qHTS assay (AID 1963594); further: nearly all actives have a fitted effect of over 35% in size; further: potency means the concentration at half of the fitted maximal effect
# Method in brief: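 cAMP accumulation in DRD2-HEK293 cells measured by HTRF after 1 h detection; compounds added 10 min before NKH477 (200nM […]) forskolin-analogue stimulation, 30 min at room temperature, with Ro20-1724 present at 0.1 mM final.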
# [13] = biological target: D(2) dopamine receptor (Homo sapiens) (UniProt P14416); assay: Dopamine D2 receptor (DRD2) small molecule antagonists, cell-based qHTS assay (AID 1963595; active means well fitted inhibition curve with a large enough effect in the signal ratio in the repeat runs, with a control signal flat; the % refers to the signal ratio)
# Method in brief: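 HEK293 cells stably expressing DRD2, preincubated with 0.1 mM Ro20-1724 and compounds 10 min, were stimulated with 200 nM NKH477 plus 12 nM quinpirole for 30 min at room temperature; cAMP measured by HTRF (665/620 nm).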
# [14] = biological target: KiSS-1 receptor (Homo sapiens) (UniProt Q969F8); assay: Human kisspeptin (KISS1R) small molecule agonists, calcium flux assay in KISS1R-HEK293 cells (AID 1920064; active means well fitted activation curve with a large enough effect in the repeat runs)
# Method in brief: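 Calcium flux read-out: kinetic fluorescence at Ex/Em=480/540, 1 s intervals over 3 min, after pin-tool compound addition to dye-loaded KISS1R-HEK293 cells. Fifteen concentrations, triplicates.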
# [15] = p53 small molecule agonists, cell-based qHTS assay: qHTS cell viability counter screen (AID 1963581); further: nearly all actives have a fitted effect of over 45% in size
# Method in brief: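 Cytotoxicity read-out: ATP-based luminescence (CellTiter-Glo, 30 min RT) measured in the same wells as the p53 reporter assay, HCT-116 p53RE-bla cells, 16 h compound exposure at 37 C.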
# [16] = biological target: 5-hydroxytryptamine receptor 2A (Homo sapiens) (UniProt P28223); assay: 5-hydroxytryptamine receptor 2A (HTR2A) small molecule antagonists, cell-based qHTS assay (AID 1963586); further: nearly all actives have a fitted effect of over 45% in size
# Method in brief: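 CHO cells stably expressing human HTR2A were plated for 18 h at 37 C, then loaded with calcium dye for 1 h. Compounds were preincubated 5 min at room temperature before DOI (4 nM solution) was added. Kinetic fluorescence was read for 3 min.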
# [17] = biological target: 5-hydroxytryptamine receptor 2A (Homo sapiens) (UniProt P28223); assay: 5-hydroxytryptamine receptor 2A (HTR2A) small molecule agonists, cell-based qHTS assay (AID 1963587); further: nearly all actives have a fitted effect of over 30% in size
# Method in brief: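 Kinetic calcium-flux fluorescence (2 min, 1 sec intervals) after compound addition in agonist mode. HTR2A-CHO cells were cultured 18 h, then dye-loaded 1 h at 37 C.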
# [18] = cAMP Responsive Elements (CRE) small molecule agonists, cell-based qHTS assay (AID 1963590)
# Method in brief: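 Beta-lactamase reporter readout: LiveBLAzer B/G FRET substrate, 2 h at room temperature, added after 3 h compound treatment of CRE-bla HEK 293T cells at 37 C/5% CO2.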
# [19] = biological target: Beta-2 adrenergic receptor (Homo sapiens) (UniProt P07550); assay: Adrenergic beta2 receptor (ADRB2) small molecule antagonists, cell-based qHTS assay (AID 1963592); further: series mostly up to about 92 µM; nearly all actives have a fitted effect of over 50% in size
# Method in brief: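 Assay format: CHO-ADRB2 cells, 18-20hr seeding at 37C/5% CO2, then compound plus 1nM isoproterenol agonist mix for 0.5hr RT. Homogeneous time-resolved fluorescence cAMP detection after 1hr, expressed as 665/615 nm ratio.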
# Chain of Gonadotropin-releasing hormone receptor (Homo sapiens) (P30968 whole entry, looked up): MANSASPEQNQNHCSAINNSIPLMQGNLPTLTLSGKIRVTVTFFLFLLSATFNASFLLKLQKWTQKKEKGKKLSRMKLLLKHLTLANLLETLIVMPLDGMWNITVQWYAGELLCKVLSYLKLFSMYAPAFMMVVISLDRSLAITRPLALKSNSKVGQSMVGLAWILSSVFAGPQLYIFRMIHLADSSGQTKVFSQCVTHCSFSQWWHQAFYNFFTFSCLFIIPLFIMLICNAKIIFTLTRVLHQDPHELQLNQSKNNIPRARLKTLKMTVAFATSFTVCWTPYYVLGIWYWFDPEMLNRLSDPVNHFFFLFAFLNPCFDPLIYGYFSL
# Chain of D(2) dopamine receptor (Homo sapiens) (P14416 whole entry, looked up): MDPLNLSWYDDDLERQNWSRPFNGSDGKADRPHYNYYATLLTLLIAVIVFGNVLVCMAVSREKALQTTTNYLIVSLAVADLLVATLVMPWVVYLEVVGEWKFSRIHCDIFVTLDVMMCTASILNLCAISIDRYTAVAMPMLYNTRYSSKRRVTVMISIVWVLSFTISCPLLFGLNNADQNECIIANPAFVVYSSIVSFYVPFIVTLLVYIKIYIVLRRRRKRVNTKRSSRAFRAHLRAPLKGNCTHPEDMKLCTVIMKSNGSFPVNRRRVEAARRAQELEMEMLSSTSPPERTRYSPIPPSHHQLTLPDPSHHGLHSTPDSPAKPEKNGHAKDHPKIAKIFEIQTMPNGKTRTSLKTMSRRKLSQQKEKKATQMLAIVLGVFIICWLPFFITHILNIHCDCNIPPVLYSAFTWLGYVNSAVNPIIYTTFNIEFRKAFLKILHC
# Chain of Beta-2 adrenergic receptor (Homo sapiens) (P07550 whole entry, looked up): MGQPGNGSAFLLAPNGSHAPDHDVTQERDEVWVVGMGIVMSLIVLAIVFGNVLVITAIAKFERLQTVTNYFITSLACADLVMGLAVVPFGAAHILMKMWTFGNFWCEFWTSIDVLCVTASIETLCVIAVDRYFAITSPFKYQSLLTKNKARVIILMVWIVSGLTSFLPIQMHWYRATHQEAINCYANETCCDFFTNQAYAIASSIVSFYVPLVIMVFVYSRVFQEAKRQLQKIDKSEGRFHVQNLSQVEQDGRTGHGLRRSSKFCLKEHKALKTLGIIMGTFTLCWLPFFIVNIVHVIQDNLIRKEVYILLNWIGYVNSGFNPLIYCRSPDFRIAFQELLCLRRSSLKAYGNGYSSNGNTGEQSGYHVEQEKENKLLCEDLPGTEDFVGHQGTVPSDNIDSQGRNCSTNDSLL
# Chain of Muscarinic acetylcholine receptor M1 (Homo sapiens) (P11229 whole entry, looked up): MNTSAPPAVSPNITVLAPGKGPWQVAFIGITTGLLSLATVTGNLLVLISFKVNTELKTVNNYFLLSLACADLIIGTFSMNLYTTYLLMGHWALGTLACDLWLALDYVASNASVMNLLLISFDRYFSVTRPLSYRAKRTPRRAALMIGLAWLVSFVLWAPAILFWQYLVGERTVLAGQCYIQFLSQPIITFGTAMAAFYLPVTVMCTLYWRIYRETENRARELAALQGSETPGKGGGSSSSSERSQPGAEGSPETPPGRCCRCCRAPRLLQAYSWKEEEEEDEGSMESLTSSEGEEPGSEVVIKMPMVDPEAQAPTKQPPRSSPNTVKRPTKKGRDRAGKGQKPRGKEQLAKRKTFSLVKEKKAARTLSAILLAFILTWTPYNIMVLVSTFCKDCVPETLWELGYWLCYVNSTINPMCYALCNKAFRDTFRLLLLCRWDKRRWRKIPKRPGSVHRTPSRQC
# Chain of KiSS-1 receptor (Homo sapiens) (Q969F8 whole entry, looked up): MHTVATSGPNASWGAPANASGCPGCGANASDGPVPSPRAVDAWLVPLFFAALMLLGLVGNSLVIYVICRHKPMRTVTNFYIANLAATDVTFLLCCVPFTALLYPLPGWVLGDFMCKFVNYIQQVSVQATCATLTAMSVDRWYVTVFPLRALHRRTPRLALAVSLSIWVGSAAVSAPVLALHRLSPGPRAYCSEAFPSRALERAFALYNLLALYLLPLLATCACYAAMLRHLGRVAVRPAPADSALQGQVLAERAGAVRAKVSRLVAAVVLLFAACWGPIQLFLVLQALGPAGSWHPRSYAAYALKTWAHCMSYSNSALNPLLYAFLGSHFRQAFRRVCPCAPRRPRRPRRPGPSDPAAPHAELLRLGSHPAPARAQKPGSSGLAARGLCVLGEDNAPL
# Chain of 5-hydroxytryptamine receptor 2A (Homo sapiens) (P28223 whole entry, looked up): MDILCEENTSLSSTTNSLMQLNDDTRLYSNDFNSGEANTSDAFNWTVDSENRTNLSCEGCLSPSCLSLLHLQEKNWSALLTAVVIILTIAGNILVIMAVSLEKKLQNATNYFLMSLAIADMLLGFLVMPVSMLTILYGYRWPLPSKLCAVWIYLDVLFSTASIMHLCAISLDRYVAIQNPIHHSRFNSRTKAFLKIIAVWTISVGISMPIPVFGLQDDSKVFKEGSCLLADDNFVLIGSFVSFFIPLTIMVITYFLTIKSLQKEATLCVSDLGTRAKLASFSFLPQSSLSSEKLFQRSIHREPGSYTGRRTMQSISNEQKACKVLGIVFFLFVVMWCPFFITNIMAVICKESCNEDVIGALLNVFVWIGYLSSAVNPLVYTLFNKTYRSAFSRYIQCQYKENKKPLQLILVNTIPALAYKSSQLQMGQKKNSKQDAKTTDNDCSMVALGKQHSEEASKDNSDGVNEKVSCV
Structure (SMILES),Potency [1],Potency [2],Potency [3],Potency [4],Potency [5],Potency [6],Potency [7],Potency [8],Potency [9],Potency [10],Potency [11],Potency [12],Potency [13],Potency [14],Potency [15],Potency [16],Potency [17],Potency [18],Potency [19]
CCCC/C=C/CCCCO,inactive,inactive,inactive,inactive,inactive,inactive,inactive,inactive,inactive,inactive,inactive,inactive,inactive,–,–,–,–,–,–
COC(=O)CC(C)CCC=C(C)C (stereo not drawn),–,inactive,inactive,inactive,45.8 µM (active),–,inactive,inactive,inactive,inactive,inactive,inactive,inactive,inactive,inactive,inactive,inactive,inactive,inactive
CC(C)(C)c1csc(-c2cc3cc(OCc4ccccc4CC(=O)O)ccc3o2)n1,–,–,inactive,–,45.8 µM (active),–,–,–,–,–,–,inactive,inactive,inactive,–,inactive,–,–,–
CC[C@@H]([C@H](C)O)n1ncn(-c2ccc(N3CCN(c4ccc(OC[C@@H]5CO[C@@](Cn6cncn6)(c6ccc(F)cc6F)C5)cc4)CC3)cc2)c1=O,inactive,inactive,inactive,–,–,inactive,–,inactive,inactive,–,inactive,inactive,inactive,–,inactive,inactive,inactive,–,inactive
Cc1ccc(O)c([C@H](CCN(C(C)C)C(C)C)c2ccccc2)c1,inactive,inactive,–,inactive,–,inactive,inactive,–,inactive,inactive,inactive,inactive,inactive,–,–,–,–,inactive,inactive
CC(=O)O[Si](C)(OC(C)=O)OC(C)=O,–,–,inactive,inactive,inactive,inactive,–,inactive,–,inactive,–,inactive,inactive,inactive,inactive,inactive,inactive,inactive,inactive
C#Cc1cccc(Nc2ncnc3cc(OCCOC)c(OCCOC)cc23)c1,–,inactive,–,–,inactive,inactive,–,inactive,inactive,–,inactive,inactive,inactive,–,inactive,–,inactive,–,inactive
O=C1CN(/N=C/c2ccc([N+](=O)[O-])o2)C(=O)N1,inactive,–,–,–,–,–,–,–,–,–,inactive,inactive and 68.6 µM (active),inactive,inactive,inactive,–,–,–,inactive
CC(C)(C)c1ccc(OC(=O)c2ccccc2O)cc1,–,inactive,inactive,–,inactive,inactive,inactive,inactive,inactive,inactive,–,inactive,inactive,inactive,inactive,inactive,inactive,–,inactive
